Laboratory results: PubChem BioAssay AID1851 (National Center for Advancing Translational Sciences (NCATS), 2009)
Screen size: about 16,000 compounds; about 2,600 (16%) were called active. Inconclusive results (about 20%) are left out. These entries were drawn from the full list. Values without a mark were called inactive. The call rests on the fitted dose curve; in most records, active means well fitted curve in the direction sought with a large enough effect; inconclusive means small, poorly fitted or top-dose-only effect, or effect the other way; inactive means no such curve, though single readings can be large or run the other way.

biological target: Cytochrome P450 2D6 (Homo sapiens) (UniProt P10635); experiment: Cytochrome panel assay with activity outcomes; details: recombinant CYP, pro-luciferin dealkylation, luminescence, p450-cyp2d6; series mostly up to 57.1 µM
Sequence (P10635 whole entry, looked up): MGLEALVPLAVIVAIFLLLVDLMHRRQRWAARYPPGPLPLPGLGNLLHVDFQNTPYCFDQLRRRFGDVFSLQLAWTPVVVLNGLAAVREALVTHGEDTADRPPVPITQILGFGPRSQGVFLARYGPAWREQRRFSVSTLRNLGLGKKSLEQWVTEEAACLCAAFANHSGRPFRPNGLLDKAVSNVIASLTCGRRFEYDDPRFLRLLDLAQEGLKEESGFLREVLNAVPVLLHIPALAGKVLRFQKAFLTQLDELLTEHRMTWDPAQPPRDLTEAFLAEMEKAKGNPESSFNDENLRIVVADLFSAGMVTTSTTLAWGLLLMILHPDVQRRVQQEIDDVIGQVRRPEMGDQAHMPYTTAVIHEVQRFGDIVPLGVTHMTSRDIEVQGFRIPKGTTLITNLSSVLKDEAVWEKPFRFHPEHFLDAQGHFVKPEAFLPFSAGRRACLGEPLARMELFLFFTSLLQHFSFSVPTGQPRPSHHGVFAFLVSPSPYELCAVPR
On the % scale 0 is the no-effect control and ±100 the full control effect.

Row | Structure (SMILES) | AC50 | activity, negative = inhibition
1 | COC(=O)c1[nH]c2cc(OC)ccc2c1NC(=O)c1ccc2c(c1)OCO2 | 22.4 µM (active) | –
2 | COc1ccc(NC(=O)C(F)(F)F)cc1OC | inactive | –
3 | COc1ccc(C(=O)Nc2cc(Cl)ccc2OC(=O)c2ccc(OC)cc2)cc1 | inactive | –
4 | O=C(O)CC[C@@H](NC(=O)c1ccccc1C(=O)O)C(=O)O | inactive | –
5 | Oc1cc2c(cc1O)[C@H](c1ccccc1)CNCC2 | inactive | –
6 | CC(C)(C)Cn1nc(-c2ccc(Cl)cc2)c2c(N)ncnc21 | inactive | –
7 | COc1cccc(Nc2ncc3ncc(=O)n(CCC#N)c3n2)c1 | inactive | –
8 | CCN(CCCNC(=O)C1CCN(S(=O)(=O)CC)CC1)c1cccc(C)c1 | 25.1 µM (active) | –
9 | CNc1oc(-c2cccs2)nc1C#N | inactive | –
10 | O=C(c1csnn1)N1CCC2(CCN(Cc3nccs3)CC2)CC1 | inactive | –
11 | CC(=O)OC[C@@H]1O[C@H](CCO/N=C(\C)CCC(=O)OC[C@@H]2O[C@H](C#Cc3ccccc3)C=C[C@@H]2Oc2ccc(C)cc2)C=C[C@@H]1OC(C)=O | – | 15.9% [at 11.4 µM]
12 | O=C(CNS(=O)(=O)c1ccc(Br)s1)N1CCC(N2CCCCC2)CC1 | 12.6 µM (active) | –
13 | CC(=O)NCCNc1ncnc2ccc(-c3ccc4c(c3)OCO4)cc12 | 10 µM (active) | –
14 | CC(=O)OCC(=O)[C@@]1(OC(C)=O)[C@H](C)C[C@H]2[C@@H]3C[C@H](F)C4=CC(=O)C=C[C@@]4(C)[C@]3(F)[C@H](O)C[C@@]21C | inactive | –
15 | CCC(C)NS(=O)(=O)c1ccc(OCC(=O)NCC2CCCO2)cc1 (stereo not drawn) | inactive | –
16 | CCOC(=O)Cn1nnc2c(sc3nc4c(c(-c5ccc(Cl)cc5)c32)CCC4)c1=O | inactive | –
17 | Cc1ccc(SCCNC(=O)c2ccccc2)cc1 | inactive | –
18 | O=C1C=C[C@@H](O)[C@H]2[C@@H]3C(=O)N(c4cccc(Oc5ccccc5)c4)C(=O)[C@@H]3CC[C@H]12 | – | -0.0224% [at 11.4 µM]
19 | CC(C)COP(=O)(OCC(C)C)C(O)c1ccccc1F (stereo not drawn) | inactive | –
20 | Cc1ccc(NC(=O)C(=O)NCc2ccc(/C=C(/C#N)C(=O)NCc3cccnc3)o2)cc1 | inactive | –
21 | COc1ccc2nc(N3CCCC(C(=O)NCCCN4CCN(C)CC4)C3)sc2c1 (stereo not drawn) | 11.2 µM (active) | –
22 | CO[C@H]1COC(=O)C/C=C\[C@H](C)COC(=O)[C@@H](C)NC(=O)C/C=C\[C@@H]1C | – | 10.1% [at 11.4 µM]
23 | O=[N+]([O-])c1ccc(Nc2nc(N/N=C\c3ccc4c(c3)OCO4)nc(N3CCCCC3)n2)cc1 | inactive | –
24 | N[C@@H]1CONC1=O | inactive | –
25 | CCN1CCc2nc(N)oc2CC1 | inactive | –

Row | Structure (SMILES) | AC50 | activity, negative = inhibition
26 | CCCC[C@@H]1C[C@H]1C(NC(=O)c1ccccc1)c1ccc(-c2ccccc2)cc1 (stereo partly drawn) | inactive | –
27 | CCN1C(=O)/C(=C2\SC(=S)N(CCCOC)C2=O)c2ccccc21 | inactive | –
28 | CCOc1ccc(C(=O)Nc2ccc(Cl)cn2)cc1Cl | 7.94 µM (active) | –
29 | CC(C)(C)NC(=O)C(c1ccccn1)N(C(=O)C1CSC(=O)C1)c1ccc(F)cc1 (stereo not drawn) | inactive | –
30 | C[n+]1cccc(CNC(=O)/C=N/O)c1 | inactive | –
31 | COCCCn1nnnc1SCC(=O)N1CCCC1 | inactive | –
32 | COCCN=C1Sc2nc3c(C)cccc3cc2CN1Cc1ccco1 | 14.1 µM (active) | –
33 | NCC[C@H]1CCC[C@H](CCN)N1 | inactive | –
34 | CCCCCC(=O)N1CC2(CC(c3cccc(NC(=O)c4ccccc4)c3)=NO2)C[C@@H]1C(N)=O (stereo partly drawn) | inactive | –
35 | Cc1ccccc1NC(=S)NN1CCN(C)CC1 | inactive | –
36 | O=C(Nc1cccc(C(F)(F)F)c1)N(Cc1ccc(Cl)cc1)CC(O)C(F)(F)F (stereo not drawn) | 15.8 µM (active) | –
37 | Cc1nc(S(=O)(=O)c2cccc(Cl)c2)nc2c1CCC2 | inactive | –
38 | COc1cc(C2NC(=O)NC(O)(C(F)(F)F)C2C(=O)c2ccc(Cl)cc2)ccc1O (stereo not drawn) | inactive | –
39 | COc1ccc(-c2nn3cnnc3s2)cc1OC | inactive | –
40 | COc1ccc(-c2noc(N(C)CC(=O)Nc3cccc(C(F)(F)F)c3)n2)cc1 | 35.5 µM (active) | –
41 | CC(=O)N1CCC2(CC1)CN(c1ccncc1)C2 | inactive | –
42 | COC(=O)c1ccc2ccn(CC(=O)NC3CCCCC3)c2c1 | inactive | –
43 | O=C(N=NC(=O)c1ccc2c(O)n(C3CCCCC3)c(O)c2c1)c1cccnc1 | inactive | –
44 | Cc1ccc(/C=C2\SC(=S)N(CCCC(=O)Nc3ccccn3)C2=O)cc1 | inactive | –
45 | C[C@@]12CCC(=O)C=C1CC[C@@H]1[C@@H]2[C@H](O)C[C@]2(C)[C@@H]1CC[C@]2(O)C(=O)COC(=O)CCC(=O)O | inactive | –
46 | CC1CCC2(CC1)N=C(N)Nc1nc3ccccc3n12 (stereo not drawn) | 2.82 µM (active) | –
47 | CC(=O)Nc1nnc(S(N)(=O)=O)s1 | inactive | –
48 | CN(C)Cc1ccccc1-c1ccc2ncnc(N(C)Cc3ccco3)c2c1 | 2 µM (active) | –
49 | C[C@H]1CC[C@H]2C(=O)N[C@H](Cc3ccccc3)C(=O)N2[C@@H]1c1ccccc1 | – | -17.6% [at 11.4 µM]
50 | N[C@](CC1c2ccccc2Oc2ccccc21)(C(=O)O)[C@@H]1C[C@@H]1C(=O)O | inactive | –

Row | Structure (SMILES) | AC50 | activity, negative = inhibition
51 | CC1(C)CC(=O)c2cnc(N)nc2C1 | inactive | –
52 | COC(=O)[C@@]1(Cc2ccc(OC)cc2)[C@H]2c3cc(C(=O)N4CCCC4)n(Cc4cc(F)cc5c4OCOC5)c3C[C@H]2CN1C(=O)c1ccccc1 | inactive | –
53 | COc1ccc(NC(=O)N2CC3(CCN(C(=O)c4csnn4)CC3)C2)cc1 | inactive | –
54 | CCOC(=O)C1=C(N)n2c(s/c(=C\c3ccco3)c2=O)=C(C(=O)OCC)C1c1ccco1 (stereo not drawn) | inactive | –
55 | C/C(CCc1ccc2c(c1)OCO2)=N\N=C1\NC(=O)CC(C(=O)Nc2ccccc2)S1 (stereo not drawn) | 8.91 µM (active) | –
56 | CC(=O)N1CCC2(CCN(Cc3nccs3)CC2)CC1 | inactive | –
57 | CCO/C(C)=N/n1c2nc3ccccc3nc2c2c(=O)n(CC(C)C)c(C)nc21 | inactive | –
58 | O=C(c1coc(=O)c2ccccc12)N1CCN(Cc2ccccc2)CC1 | inactive | –
59 | O=C(c1ccco1)N1CCC2(CC1)CN(Cc1cc(C(F)(F)F)cc(C(F)(F)F)c1)C2 | 6.31 µM (active) | –
60 | CC(C)=CCC/C(C)=C/CO/N=C1/C[C@@H](O)[C@@H](O)[C@@H]2[C@@H]3C(=O)N(C[C@@H]4CCCO4)C(=O)[C@H]3CC[C@H]12 | – | -9.15% [at 11.4 µM]
61 | CCN(CC)c1ccc(NC(=O)c2cnn(CC)c2)cc1 | inactive | –
62 | O=C(c1coc2ccccc2c1=O)N1CCN(c2cccc(C(F)(F)F)c2)CC1 | inactive | –
63 | CC(C)(Oc1ccc([C@@H]2CC2(Cl)Cl)cc1)C(=O)O | inactive | –
64 | COCC(=O)N1CCC2(CCCN(C(=O)Nc3cccc(F)c3)C2)CC1 | inactive | –
65 | CCOc1ccc(-c2c[n+](=O)c3c(n2[O-])CCCC3)c(OCC)c1 | inactive | –
66 | CN1CCc2c(c3c(n2C)CCN(C)[C@H]3c2ccccc2F)[C@@H]1c1ccccc1F | inactive | –
67 | COC(=O)C/C=C\[C@@H](C)[C@@H](/C=N\O[C@@H](C)CN1CCCc2nc(C)c(C)cc21)NS(=O)(=O)c1ccc(C)cc1 | 3.16 µM (active) | –
68 | COCCNc1nc(-c2c(C)noc2C)nc2ccccc12 | inactive | –
69 | O=C(O)c1ccccc1C(=O)Nc1nccs1 | inactive | –
70 | CCNc1nnc(-c2ccncc2)s1 | inactive | –
71 | CN1/C(=C/C=C(/C#N)C(N)=O)C(C)(C)c2ccccc21 | inactive | –
72 | Cc1ccc(=O)n(-c2ccccc2)c1 | inactive | –
73 | O=C(CSc1ccc(Cl)cc1)Nc1ccc(N2CCN(C(=O)c3ccc(Cl)cc3)CC2)cc1 | inactive | –
74 | Cc1ccc(C)c(S(=O)(=O)NC(C)C(=O)Nc2ccc(-c3nc4ccccc4s3)cc2)c1 (stereo not drawn) | inactive | –
75 | O=C(Cn1cnc([N+](=O)[O-])c1)NCc1ccc(F)cc1 | inactive | –

Row | Structure (SMILES) | AC50 | activity, negative = inhibition
76 | CCN(CC)S(=O)(=O)c1ccc(NC(=O)COC(=O)c2ccc(Br)o2)cc1 | 3.16 µM (active) | –
77 | COc1cccc(-c2cc(C(F)(F)F)nc(N3CCOCC3)n2)c1 | inactive | –
78 | FC(F)(F)c1cnc(/C=C/Nc2ccccc2Cl)c(Cl)c1 | inactive | –
79 | O=C(Cc1ccc(Cl)cc1)N1CCN(C(=O)c2ccco2)CC1 | inactive | –
80 | COc1ccc(NC(=O)c2ccc(C)cc2Cl)c([N+](=O)[O-])c1 | 0.891 µM (active) | –
81 | C/C(CCN1CCc2nc(-c3ccccc3)c(-c3ccccc3)cc2C1)=N\OC[C@@H](O)[C@@H]1O[C@@H]2OC(C)(C)O[C@@H]2[C@H]1O | – | 12.8% [at 11.4 µM]
82 | O=C(N/N=C/c1ccc(Sc2nc3ccccc3s2)c([N+](=O)[O-])c1)c1ccccn1 | inactive | –
83 | O=C(Cc1ccc(Cl)cc1)NNC(=O)Nc1cccc2ccccc12 | inactive | –
84 | COc1cc(-c2nnc(SCC(=O)Nc3ccc4c(c3)OCCO4)o2)cc(OC)c1OC | inactive | –
85 | CCC(CC)C(=O)c1c[nH]c(C(=O)NCCCN2CCOCC2)c1 | inactive | –
86 | N#Cc1cccc(-c2nccc(NCc3cccs3)n2)c1 | 20 µM (active) | –
87 | CCOc1cccc(C2C(C(=O)c3ccc(C)o3)=C(O)C(=O)N2Cc2ccncc2)c1 (stereo not drawn) | inactive | –
88 | NC(=O)c1ccc([N+](=O)[O-])cc1SCc1ccccc1 | inactive | –
89 | Cc1c(C)c2c(C)[nH]nc2oc1=O | inactive | –
90 | Nc1ccc(C(=O)NCC(=O)O)cc1 | – | 2.31% [at 25.6 µM]
91 | CCOc1ccc(-n2cc(C(=O)NCc3ccco3)c3cc(OC)c(OC)cc3c2=O)cc1 | inactive | –
92 | Cc1noc(NS(=O)(=O)c2ccc(N/C=C\C(=O)c3ccc4c(c3)OCO4)cc2)c1C | inactive | –
93 | CCc1cc2cc(C)c(C)cc2nc1SCC(=O)NNC(=O)c1ccco1 | inactive | –
94 | O=C(CCc1nc2ccccc2c(=O)[nH]1)OCC(=O)N1CCN(S(=O)(=O)c2ccccc2)CC1 | inactive | –
95 | COc1cc(C(=O)NC(=S)Nc2cccc(-c3cc4ccccc4oc3=O)c2)cc(OC)c1OC | inactive | –
96 | Cc1ccccc1C(=O)NC(NCc1ccco1)C(Cl)(Cl)Cl (stereo not drawn) | inactive | –
97 | COc1cccc([C@H]2Oc3ccc(OC)cc3/C(=N\O[C@@H](C)c3cn([C@H](CO)Cc4ccccc4)nn3)[C@@H]2O)c1 | – | -6.89% [at 11.4 µM]
98 | O=C(Nc1ccc(N=Nc2ccccc2)cc1)c1ccc(Cl)cc1Cl | inactive | –
